A number with no mark means an inactive call. For some assays here: Measured potencies and affinities stand elsewhere. The source made the active and inactive calls. Unless noted, how the calls were made is not given here.
Legend:
[1] = antimalarial activity against Dd2 strain (AID 2302;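 active means growth inhibition above 50% at the single 2 µM test dose, taken to imply half-maximal potency below 2 µM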;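 further: 0% = DMSO untreated growth and 100% = chloroquine plus artemisinin killed control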); settings: P. falciparum Dd2 in RBCs, LDH growth readout, 72 h; at 2 µM; stronger effect = higher value
[2] = HepG2 cytotoxicity, primary screen, cytotoxicity control for P. falciparum antimalarial project, cell-based, ATP luminescence (AID 2303;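 active means inhibition above 50%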;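 further: 0% = DMSO wells and 100% = digitonin-killed cells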); settings: HepG2 viability, 24-48 h, at 10 µM, stronger effect = higher value
[3] = biological target: L-lactate dehydrogenase (Plasmodium falciparum (isolate CDC / Honduras)) (UniProt Q27743); assay: PfLDH activity inhibition – cell lysate, 3D7 strain, counter-screen for P. falciparum growth inhibition project (AID 2304);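 further: 0% = vehicle and 100% = reference inhibitor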; settings: P. falciparum 3D7 crude extract, LDH APAD/NBT absorbance; at 2 µM; stronger effect = higher value
[4] = inhibition of 3D7 malaria parasite growth – strain 3D7 (AID 2306);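 further: 0% = DMSO wells and 100% = chloroquine plus artemisinin control wells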; settings: P. falciparum 3D7 erythrocytic growth, LDH absorbance, 72 h; at 2 µM; stronger effect = higher value
[5] = biological target: Calcium-dependent protein kinase 1 (Plasmodium falciparum (isolate 3D7)) (UniProt P62344); assay: PfCDPK1 kinase inhibitors, biochemical, TCAMS library (AID 1159585; cut-off not given, nearly all actives have IC50 up to about 0.98 µM;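 further: inhibitors leave more ATP so luminescence rises with inhibition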); settings: recombinant PfCDPK1, Kinase-Glo ATP depletion luminescence
[6] = biological target: Plasmodium falciparum protein kinase 6 (PK6, PF3D7_1337100) (UniProt Q8IDW1); assay: PfPK6 kinase inhibitors, biochemical, TCAMS library (AID 1159586); settings: recombinant PfPK6, Kinase-Glo ATP depletion luminescence
[7] = biological target: Protein kinase 7 (PK7), Plasmodium falciparum 3D7 (PF3D7_0213400) (UniProt Q7YTF7); assay: inhibition of Plasmodium PK7 catalytic activity – biochemical, TCAMS antimalarial set, Kinase-Glo luminescence (AID 1159587); settings: recombinant PfPK7, Kinase-Glo ATP depletion luminescence
[8] = biological target: Calcium-dependent protein kinase 4 (Plasmodium falciparum (isolate 3D7)) (UniProt Q8IBS5); assay: PfCDPK4 kinase inhibitors, biochemical, TCAMS library (AID 1159588; cut-off not given, nearly all actives have IC50 up to about 0.91 µM); settings: recombinant PfCDPK4, Kinase-Glo ATP depletion luminescence
Calcium-dependent protein kinase 4 (Plasmodium falciparum (isolate 3D7)), sequence (Q8IBS5 whole entry, looked up): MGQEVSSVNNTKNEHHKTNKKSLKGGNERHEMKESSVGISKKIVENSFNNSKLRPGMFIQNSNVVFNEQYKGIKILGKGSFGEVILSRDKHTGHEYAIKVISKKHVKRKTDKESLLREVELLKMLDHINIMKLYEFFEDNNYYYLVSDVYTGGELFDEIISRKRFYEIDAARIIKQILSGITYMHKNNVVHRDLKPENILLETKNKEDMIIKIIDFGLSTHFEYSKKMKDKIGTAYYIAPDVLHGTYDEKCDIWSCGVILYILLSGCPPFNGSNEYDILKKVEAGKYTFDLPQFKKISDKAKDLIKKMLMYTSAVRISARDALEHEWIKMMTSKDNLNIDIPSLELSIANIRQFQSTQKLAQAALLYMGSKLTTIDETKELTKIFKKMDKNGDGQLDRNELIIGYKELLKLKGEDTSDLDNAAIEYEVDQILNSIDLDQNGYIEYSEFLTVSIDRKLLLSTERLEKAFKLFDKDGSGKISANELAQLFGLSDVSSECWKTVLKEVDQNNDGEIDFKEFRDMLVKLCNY

Calcium-dependent protein kinase 1 (Plasmodium falciparum (isolate 3D7)), sequence (P62344 whole entry, looked up): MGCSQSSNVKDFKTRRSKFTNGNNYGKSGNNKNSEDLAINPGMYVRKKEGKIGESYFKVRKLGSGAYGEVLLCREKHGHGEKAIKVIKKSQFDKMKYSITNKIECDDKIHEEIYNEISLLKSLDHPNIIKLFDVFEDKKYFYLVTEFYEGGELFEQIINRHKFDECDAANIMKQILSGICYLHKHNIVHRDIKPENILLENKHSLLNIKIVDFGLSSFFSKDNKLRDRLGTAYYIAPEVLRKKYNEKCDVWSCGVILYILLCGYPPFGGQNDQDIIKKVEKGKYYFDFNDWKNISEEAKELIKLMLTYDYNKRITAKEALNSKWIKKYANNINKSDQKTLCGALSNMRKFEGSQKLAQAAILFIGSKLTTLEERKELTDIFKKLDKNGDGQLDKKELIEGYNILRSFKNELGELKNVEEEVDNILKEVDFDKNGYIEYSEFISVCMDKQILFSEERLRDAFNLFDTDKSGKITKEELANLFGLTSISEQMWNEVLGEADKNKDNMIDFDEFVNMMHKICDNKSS
L-lactate dehydrogenase (Plasmodium falciparum (isolate CDC / Honduras)), sequence (Q27743 whole entry, looked up): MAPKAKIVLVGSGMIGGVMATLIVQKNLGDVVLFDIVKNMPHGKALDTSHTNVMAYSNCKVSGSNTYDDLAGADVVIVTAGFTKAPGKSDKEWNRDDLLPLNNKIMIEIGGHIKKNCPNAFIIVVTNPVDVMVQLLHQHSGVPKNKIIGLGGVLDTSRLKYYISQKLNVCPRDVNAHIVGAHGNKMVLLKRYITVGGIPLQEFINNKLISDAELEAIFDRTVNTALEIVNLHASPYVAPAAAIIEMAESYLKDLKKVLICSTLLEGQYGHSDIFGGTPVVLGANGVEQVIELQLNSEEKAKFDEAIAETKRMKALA
Plasmodium falciparum protein kinase 6 (PK6, PF3D7_1337100), sequence (Q8IDW1 1-305): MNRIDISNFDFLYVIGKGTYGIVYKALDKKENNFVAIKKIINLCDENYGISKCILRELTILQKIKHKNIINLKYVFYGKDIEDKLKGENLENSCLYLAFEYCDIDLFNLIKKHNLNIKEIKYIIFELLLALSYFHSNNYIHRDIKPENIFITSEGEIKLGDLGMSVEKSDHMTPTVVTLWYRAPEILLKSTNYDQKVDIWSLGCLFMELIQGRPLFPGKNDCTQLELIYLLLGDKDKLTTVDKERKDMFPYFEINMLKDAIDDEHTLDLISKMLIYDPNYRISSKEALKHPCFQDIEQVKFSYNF
Protein kinase 7 (PK7), Plasmodium falciparum 3D7 (PF3D7_0213400), sequence (Q7YTF7 1-343): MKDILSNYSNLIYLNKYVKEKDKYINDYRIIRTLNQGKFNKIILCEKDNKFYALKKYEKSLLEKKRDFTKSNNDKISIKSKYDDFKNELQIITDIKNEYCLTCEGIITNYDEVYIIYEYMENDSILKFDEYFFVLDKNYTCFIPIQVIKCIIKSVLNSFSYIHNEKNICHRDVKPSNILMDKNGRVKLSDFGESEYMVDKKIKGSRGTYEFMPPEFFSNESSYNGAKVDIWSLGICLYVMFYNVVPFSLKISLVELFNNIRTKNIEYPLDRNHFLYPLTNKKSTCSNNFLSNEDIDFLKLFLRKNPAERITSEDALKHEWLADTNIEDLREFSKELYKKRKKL

Structure (SMILES)	growth inhibition [1]	inhibition [2]	inhibition [3]	growth inhibition [4]	outcome [5]	outcome [6]	outcome [7]	outcome [8]
CC1(C)C[C@@H]2C[C@@](C)(CN2C(=O)c2cc(C(C)(C)C)nn2Cc2ccccc2)C1	77% (active)	-3%	0%	86% (active)	inactive	inactive	inactive	inactive
N#Cc1ccc(NC(=NCCc2c[nH]c3ccccc23)Nc2ccc(-c3ccccc3)cc2)c(O)c1	75% (active)	6%	6%	96% (active)	inactive	inactive	inactive	inactive
O=C(Nc1ccc(F)cc1)NC1CCN(c2ccnc3cc(Cl)ccc23)C1 (stereo not given)	67% (active)	17%	2%	101% (active)	inactive	inactive	inactive	inactive
Cc1cccc(C(=O)Nc2ccnc(N3CCCN(Cc4cccc(O)c4)CC3)c2)c1	13%	-21%	3%	84% (active)	inactive	inactive	inactive	inactive
Cc1cc2c(NC(=O)NC3CCN(CCc4cccc(Cl)c4)CC3)cccc2cn1	27%	12%	-5%	100% (active)	inactive	inactive	inactive	inactive
CCCc1cc(Cc2cnc(N)nc2N)cc(CC)c1OC	1%	4%	-7%	97% (active)	inactive	inactive	inactive	inactive
COc1ccc(Nc2nccc(N3CCC(NC(=O)C(C)c4ccc(Cl)cc4)C3)n2)cc1 (stereo not given)	97% (active)	35%	-4%	85% (active)	inactive	inactive	inactive	inactive
CCCCCCN1CCCN(Cc2cccc(C(=O)Nc3ccc(C(C)(C)C)cc3)c2)CC1	23%	41%	0%	93% (active)	inactive	inactive	inactive	inactive
CCC(C)NS(=O)(=O)c1ccc2nc(Nc3cccc(SC)c3)n(C(C)C(C)C)c2c1 (stereo not given)	70% (active)	-1%	2%	94% (active)	inactive	inactive	inactive	inactive
Clc1ccc(Nc2nc3nonc3nc2Nc2ccc(Cl)c(Cl)c2)cc1	92% (active)	75% (active)	0%	99% (active)	inactive	inactive	inactive	inactive
CCN(CC)CCNC(=O)c1ccc(NC(=O)c2cn(-c3ccccc3)nc2-c2cccs2)cc1	94% (active)	30%	-1%	103% (active)	inactive	inactive	inactive	inactive
Cc1cc(N2CCN(C(=O)OC(C)(C)C)CC2)ccc1N	38%	11%	-2%	92% (active)	inactive	inactive	inactive	inactive
CC(C)CN(C)Cc1ccc(-c2ccc(-c3nc4ccccc4[nH]3)s2)cc1	76% (active)	8%	2%	97% (active)	inactive	inactive	inactive	inactive
CCCCOc1ccc(CNCCCCCCNCc2ccc(OCCCC)c3ccccc23)c2ccccc12	49%	100% (active)	2%	81% (active)	inactive	inactive	inactive	inactive
CN(C)CCCNc1ncnc2c1[nH]c1ccc(Br)cc12	19%	3%	3%	100% (active)	inactive	inactive	inactive	inactive
CCCC1N=C(N)N=C(N)N1c1ccc(Cl)cc1 (stereo not given)	-2%	14%	5%	96% (active)	inactive	inactive	inactive	inactive
COCCn1c(-c2cccc(Cl)c2)nn(-c2ccc([N+](=O)[O-])cc2C#N)c1=S	100% (active)	7%	0%	100% (active)	inactive	inactive	inactive	inactive
O=C(Nc1ccc(-c2nc3ccccc3[nH]2)cc1)c1cccc(S(=O)(=O)N2CCOCC2)c1	43%	6%	-5%	89% (active)	inactive	inactive	inactive	inactive
CC(C)NCc1ccc(-c2cccc(NC(=O)c3ccc(C#N)cc3)c2)cc1	19%	8%	4%	100% (active)	inactive	inactive	inactive	inactive
OC[C@H](Nc1nc(C(Oc2ccccc2)c2ccccc2)nc2[nH]ncc12)c1ccccc1 (stereo not given in full)	45%	0%	-4%	98% (active)	inactive	inactive	inactive	inactive

Structure (SMILES)	growth inhibition [1]	inhibition [2]	inhibition [3]	growth inhibition [4]	outcome [5]	outcome [6]	outcome [7]	outcome [8]
CCN(CCCN1CCCCC1)c1cc(C)nc(Nc2cccc(OC(F)(F)F)c2)n1	99% (active)	32%	-2%	102% (active)	inactive	inactive	inactive	inactive
Cc1ccc(CNC(=O)[C@H](Cc2ccccc2)Nc2cc(C)nc(NCC3CCCCC3)n2)cc1	89% (active)	-10%	0%	101% (active)	inactive	inactive	inactive	inactive
CC(C)CCN1CCC(Oc2ccc(NC(=O)c3ccc(F)cc3)cc2Cl)CC1	88% (active)	33%	4%	98% (active)	inactive	inactive	inactive	inactive
O=c1[nH]c(NCCCCCN2CCC(c3c[nH]c4ccccc34)CC2)ncc1Cc1ccc(Cl)c(Cl)c1	8%	21%	-4%	94% (active)	inactive	inactive	inactive	inactive
Cc1nc(N)nc(N)c1CCCOc1ccccc1Br	5%	53% (active)	5%	97% (active)	inactive	inactive	inactive	inactive
CC(Sc1nc(-c2ccccc2)c(-c2ccccc2)o1)C(=O)NC1CC1 (stereo not given)	91% (active)	13%	-2%	94% (active)	inactive	inactive	inactive	inactive
CC(=O)Nc1ccc(CN2CCC(CNC(=O)c3cc(-c4cccc(C(F)(F)F)c4)cs3)C2)cc1 (stereo not given)	3%	24%	2%	97% (active)	inactive	inactive	inactive	inactive
NC(N)=Nc1nc(-c2cccc(NCCCCCCCCON3C(N)=NC(N)=NC34CCCCC4)c2)cs1	42%	3%	-2%	97% (active)	inactive	inactive	inactive	inactive
COc1cc(OC)cc(C(=O)Nc2cccc(-c3cn4ccc(C)cc4n3)c2)c1	45%	4%	0%	86% (active)	inactive	inactive	inactive	inactive
CCC(C)C(COC(=O)c1cc(OC)c(OC)c(OC)c1)N(C)CCN(C)C(COC(=O)c1cc(OC)c(OC)c(OC)c1)C(C)CC (stereo not given)	45%	20%	3%	84% (active)	inactive	inactive	inactive	inactive
Cn1cncc1-c1ccc2ncnc(Nc3ccc4c(cnn4Cc4ccccc4)c3)c2c1	99% (active)	1%	-3%	100% (active)	inactive	inactive	inactive	inactive
Cc1ccc(Cc2cnc(NCCSCc3ccc(CN4CCOCC4)o3)[nH]c2=O)cn1	-3%	2%	-4%	95% (active)	inactive	inactive	inactive	inactive
CC[C@H]1CN2CCc3cc(OC)c(OC)cc3[C@@H]2C[C@@H]1CC1=NCCc2c1[nH]c1ccc(OCc3ccccc3)cc21	89% (active)	57% (active)	-2%	101% (active)	inactive	inactive	inactive	inactive
CC(=O)N1CCC(C(=O)Nc2ccc(-c3cccc(-c4nc5c(C)cccc5[nH]4)c3)cc2)CC1	27%	85% (active)	-1%	84% (active)	inactive	inactive	inactive	inactive
NC1=NC(c2ccccc2)(c2ccccc2)C(=O)N1CCOc1ccccc1	57% (active)	42%	0%	90% (active)	inactive	inactive	inactive	inactive
Cc1noc(-c2ccc3c(c2)CCN(CCC2CCC(NC(=O)c4cc5ccccc5[nH]4)CC2)CC3)n1 (stereo not given)	41%	21%	-7%	99% (active)	inactive	inactive	inactive	inactive
O=C(NCCNc1noc(-c2sccc2Br)n1)c1ccc(Cl)cc1	1%	-5%	2%	93% (active)	inactive	inactive	inactive	inactive
CO/C(=C\C=C\c1cc2cc(Cl)c(Cl)cc2[nH]1)C(=O)NCCCN1CCN(c2cccc(Cl)c2)CC1	77% (active)	58% (active)	3%	100% (active)	inactive	inactive	inactive	inactive
O=C(Nc1ccc(-c2ccccc2)cc1)Nc1ccc2c(c1)CCNCC2	48%	41%	-2%	97% (active)	inactive	inactive	inactive	inactive
O=C(Nc1cccc(C(F)(F)F)c1)c1cccc(S(=O)(=O)NC2CCCN(CC3CCCCC3)C2)c1 (stereo not given)	15%	18%	1%	97% (active)	inactive	inactive	inactive	inactive
